Out of some 310,000 compounds screened, about 2,200 (0.71%) showed an effect of 50% or more. Effects have a minus sign here. Many of the other results were omitted from the sample, so strong results are more common in it than they were.
Each molecule was assayed against human ether-à-go-go-related gene (hERG) potassium channel (human, UniProt Q12809) (assay: primary screen, population patch clamp on CHO cells stably expressing hERG; higher = less effect of the substance).
Chain of human ether-à-go-go-related gene (hERG) potassium channel (Q12809 whole entry, looked up): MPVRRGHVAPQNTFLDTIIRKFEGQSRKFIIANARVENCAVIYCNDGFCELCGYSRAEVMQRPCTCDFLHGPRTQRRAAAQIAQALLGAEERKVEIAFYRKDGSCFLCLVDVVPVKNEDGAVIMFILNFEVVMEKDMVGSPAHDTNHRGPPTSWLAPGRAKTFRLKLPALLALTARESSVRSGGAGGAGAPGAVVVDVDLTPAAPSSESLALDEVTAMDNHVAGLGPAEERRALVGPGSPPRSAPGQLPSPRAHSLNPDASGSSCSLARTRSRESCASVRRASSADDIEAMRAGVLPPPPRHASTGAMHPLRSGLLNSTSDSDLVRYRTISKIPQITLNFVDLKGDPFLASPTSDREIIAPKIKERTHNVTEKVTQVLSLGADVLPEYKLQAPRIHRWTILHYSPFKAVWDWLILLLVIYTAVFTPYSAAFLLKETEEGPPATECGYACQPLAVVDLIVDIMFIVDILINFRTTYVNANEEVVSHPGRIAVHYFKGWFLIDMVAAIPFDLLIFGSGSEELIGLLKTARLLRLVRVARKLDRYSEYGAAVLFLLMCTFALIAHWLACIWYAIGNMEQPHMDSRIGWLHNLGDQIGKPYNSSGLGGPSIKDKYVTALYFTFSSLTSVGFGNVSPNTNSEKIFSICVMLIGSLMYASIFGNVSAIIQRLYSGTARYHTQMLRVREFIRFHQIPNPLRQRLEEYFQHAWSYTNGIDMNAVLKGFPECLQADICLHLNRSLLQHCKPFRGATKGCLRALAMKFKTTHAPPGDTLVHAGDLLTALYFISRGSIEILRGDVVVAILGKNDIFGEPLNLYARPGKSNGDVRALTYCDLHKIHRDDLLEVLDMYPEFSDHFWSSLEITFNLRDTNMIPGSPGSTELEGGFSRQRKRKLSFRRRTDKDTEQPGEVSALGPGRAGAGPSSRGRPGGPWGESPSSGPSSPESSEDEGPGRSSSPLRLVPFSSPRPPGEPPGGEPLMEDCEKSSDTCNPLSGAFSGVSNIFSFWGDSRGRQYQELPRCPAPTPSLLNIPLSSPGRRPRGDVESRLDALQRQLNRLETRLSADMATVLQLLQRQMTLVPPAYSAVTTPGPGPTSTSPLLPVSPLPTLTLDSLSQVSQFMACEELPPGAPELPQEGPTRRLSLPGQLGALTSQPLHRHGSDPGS

SMILES | hERG current change (%, negative = inhibition) at 1uM
COc1ccc(Cl)cc1NC(=O)C(C)N1CCN(C/C=C/c2ccccc2)CC1.O=C(O)C(=O)O (centres unmarked) | -14.3%
CC(=O)c1ccc(NC(=O)/C(=C\c2ccco2)NC(=O)c2ccco2)cc1 | 4.96%
COCCNCCOc1ccc(C(C)(C)c2ccccc2)cc1.O=C(O)C(=O)O | -2.39%
Cc1ccc(C(=O)N2CCN(c3ccc([N+](=O)[O-])cc3)CC2)o1 | -79%
S=C(Nc1ccc2snnc2c1)N1CCN(c2ccccn2)CC1 | 10%
COc1ccc2c(c1)[nH]c1c(=O)n(CCN3CCCC3)cnc12 | -17.4%
CCN(C(=O)CSc1nc(N)cc(N)n1)C1CCS(=O)(=O)C1 (centres unmarked) | 7.31%
CC(=O)c1ccc(C(=O)N2CCCC(N3CCN(c4ccc(F)cc4)CC3)C2)s1 (centres unmarked) | -51.3%
CCCN1C(=O)C2(C(C(=O)c3ccc(C)o3)=C(O)C(=O)N2CCCOC)c2ccccc21 (centres unmarked) | 7.99%
O=C(Nc1ccnn1C1CCN(C/C=C/c2ccccc2)CC1)c1cccc(F)c1 | -58.5%
O=C(NC(c1ccccc1)c1ccccn1)c1cccc([N+](=O)[O-])c1 (centres unmarked) | 12.3%
COc1ccc(-[n+]2c(-c3ccccc3)cc(-c3ccccc3)cc2-c2ccccc2)cc1.[O-][Cl+3]([O-])([O-])[O-] | -29.2%
COc1ccc2nc(N=NC3=C(O)CC(C)(C)CC3=O)sc2c1 | 7.73%
O=C(CCS(=O)(=O)Cc1ccccc1)N1CCc2ccccc2C1 | 8.69%
CCn1c(/C=C/Nc2ccccc2)[n+](CC)c2ccc(Cl)cc21.[I-] | -82.8%
COc1ccccc1-c1nnc(NC(=O)c2ccc(S(=O)(=O)N(C)Cc3ccccc3)cc2)o1 | 4.43%
COc1cc(NC(=O)c2ccccc2F)c(OC)cc1NC(=O)CN1CCCCC1.Cl | 1.58%
C=CCN(CC=C)CCOc1ccccc1[N+](=O)[O-].O=C(O)C(=O)O | 1.55%
O=C(c1nc2ccccn2c1CN1CCCC(OCc2ccccc2)C1)N1CCCC1 (centres unmarked) | -25.7%
O=S(=O)(NCC(c1cccnc1)N1CCN(Cc2ccccc2)CC1)c1ccc(Cl)cc1 (centres unmarked) | -60.6%
COc1ccc(CCc2nc(-c3cccs3)no2)cc1 | 5.28%
CCOc1ccccc1NC(=O)c1ccc(OCC)c([N+](=O)[O-])c1 | 1.13%
Cc1ccc(S(=O)(=O)NCCC(=O)NNC(=O)c2ccccc2O)cc1C | -9.68%

SMILES | hERG current change (%, negative = inhibition) at 1uM
CC[n+]1c(/C=C/c2ccc(OC)c(OC)c2)ccc2ccccc21.[I-] | 13.8%
COc1ccc(S(N)(=O)=O)cc1C(=O)NCCCN1CCN(c2ccccc2OC)CC1.CS(=O)(=O)O | 4.07%
Br.CCOC(=O)c1c(CSC(=N)N)n(-c2ccc(C)cc2)c2cc(Br)c(OC(C)=O)cc12 | -36.7%
CC(=O)/C(=C\N(C)C)Sc1ccc(C)cc1 | 27.2%
O=C(NNC(=O)c1ccc(Cl)c(S(=O)(=O)Nc2ccc(Cl)cc2)c1)c1ccc(=O)[nH]c1 | 14.5%
N=c1c(C(=O)NCc2ccc(F)cc2)cc2c(=O)n3ccccc3nc2n1Cc1cccnc1 | -80.3%
Br.c1ccc(C2CNCc3c2ccc2ccccc32)cc1 (centres unmarked) | 1.84%
Cc1oc(-c2ccc(Cl)cc2)nc1CN1CCC(C(=O)N2CCc3ccccc3C2)CC1 | -56.7%
CN(C)S(=O)(=O)N1CCN(c2ccnc3cc(Cl)ccc23)CC1 | -65.6%
O=C(C[n+]1ccc(C(=O)N/N=C/c2ccc(O)cc2)cc1)c1ccccc1.[Br-] | 4.63%
COc1ccc(Nc2nc(NCCCN3CCOCC3)nc(N)c2[N+](=O)[O-])cc1 | 3.71%
CC1CN(C(=O)CCC(=O)NCc2ccccc2)c2cc(Cl)ccc2O1 (centres unmarked) | 0.521%
O=C(c1cc([N+](=O)[O-])ccc1N1CCCCC1)N1CCCCC1 | -6.51%
CCOc1ccc(Cl)cc1Nc1nc(NCCO)nc(N2CCCC2)n1 | 5.92%
CCN1CCN(S(=O)(=O)c2ccc(Cl)c(C(=O)NC(C)c3ccccc3Cl)c2)CC1 (centres unmarked) | 5.99%
COc1ccc(CCNC(=O)C2CCN(Cc3nc(-c4ccccc4C)oc3C)CC2)cc1OC | -59.9%
COc1ccc(Nc2nc(N)nc(CN3CCc4ccccc4C3)n2)cc1 | -23.3%
O=C(NCCN1CCN(C(=O)c2cc3ccccc3oc2=O)CC1)c1cc2ccccc2oc1=O | -0.615%
CC(C)Oc1ccc(S(=O)(=O)N2CCOCC2)cc1NC(=O)C1=COCCO1 | 11%
CC1CCC(N2CCN(c3ccc([N+](=O)[O-])cc3)CC2)CC1 (centres unmarked) | -67.8%
CC(=O)Nc1ccc(S(=O)(=O)N2CCN(c3nc(C)cc(C)n3)CC2)cc1 | 14.9%
CN1CCN(CC(=O)Nc2c(C(=O)c3ccccc3)oc3ccccc23)CC1 | -83.2%
COc1cccc(CC2(CO)CCCN(Cc3ccccc3Cl)C2)c1 (centres unmarked) | -12.5%

SMILES | hERG current change (%, negative = inhibition) at 1uM
O=C(NCCCCC(NC(=O)c1ccc([N+](=O)[O-])cc1)C(=O)O)c1ccc([N+](=O)[O-])cc1 (centres unmarked) | -6.29%
O=C(/C=C/c1ccccc1)N1CCN(C(=O)c2ccco2)CC1 | -13.1%
Cc1cccc(-n2c(O)c(/C=N/NC(=O)c3ccccc3Cl)c3ccccc3c2=O)n1 | 9.11%
CCOC(=O)c1ccc(CNCc2ccc(C)cc2)cc1 | -1.83%
COc1ccc(C(=O)NCc2nnc(SCC(=O)NCc3ccco3)o2)cc1OC | 14.2%
COC(=O)c1ccc(CNC(=O)COc2ccccc2Br)o1 | 12.4%
Cc1cc(C)cc(-c2nnc(SCC(=O)c3ccc4c(c3)OCCO4)o2)c1 | 16%
CCOC(=O)C1(CCOc2ccccc2)CCN(Cc2ccccc2O)CC1 | -8.86%
COCCOC(=O)c1c(NC(=O)CNc2ccc(C)c(F)c2)sc(C(N)=O)c1C | 11%
O=C(CN(Cc1ccc(Br)cc1)S(=O)(=O)c1ccccc1)NCC1CCCO1 (centres unmarked) | 11.8%
COc1nccc(-c2ccc(F)cc2)c1C#N | 16.9%
COc1ccc(CNC(=O)C2(CC3CC(c4ccccc4)=NO3)CCN(C(=O)c3cccc(O)c3)CC2)cc1 (centres unmarked) | 8.84%
O=C(Nc1ccc(NC(=O)c2cccs2)cc1)c1cccnc1 | 13.4%
O=C(Cn1c2c(sc1=O)C1c3ccccc3OCC1CS2)Nc1ccc(Cl)cc1 (centres unmarked) | 9.64%
C/C(Cn1nc([N+](=O)[O-])cc1C)=N\NC(=O)COc1ccc(Cl)cc1Cl | -51.3%
CC(C)CCNC(=O)C1c2ccccc2Oc2ccccc21 | -12.1%
O=C(CCc1nnc(CCCCc2ccccc2)o1)NCCN1CCOC1=O | 9.65%
COc1ccc(-n2nnnc2SCC(=O)Nc2ccccc2N2CCOCC2)cc1 | -6.62%
CN1CCN(NC(=O)CN(C)S(=O)(=O)c2cc(Cl)ccc2Cl)CC1 | 6.96%
Cc1cc(=O)[nH]c(/N=C(\N)Nc2ccc(SC(F)F)cc2)n1 | 1.96%
O=C(/C=C/c1cccc(F)c1)N1CCN(c2ncccn2)CC1 | 12.4%
CC(C)(C)c1ccc(-n2ncc3c2CCCC3NC(=O)c2csnn2)cc1 (centres unmarked) | 9.11%
CCCCNCC(=O)Nc1ccc(NC(=O)CNCCCC)cc1 | 16.2%

SMILES | hERG current change (%, negative = inhibition) at 1uM
CCOC(=O)c1sc(NC(=O)CCN2CCN(CC)CC2)c(C(=O)OCC)c1C | -59.8%
O=C(O)C(=O)O.O=[N+]([O-])c1cccc(OCCCN2CCC(Cc3ccccc3)CC2)c1 | -82.9%
COc1ccc([N+](=O)[O-])cc1N(CC(=O)N1CCCC1)S(C)(=O)=O | 10.2%
COc1ccc(C(C)=O)cc1CN1C(=O)NC2(CCCCCCC2)C1=O | 19.8%
O=C(NC1CCCC1)C(c1ccccn1)N(Cc1ccccc1F)C(=O)c1csnn1 (centres unmarked) | 10.7%
O=C(O)C(Oc1ccc2c(-c3ccccc3)cc(=O)oc2c1)c1ccccc1 (centres unmarked) | 9.07%
COc1ccc(NC(=O)CN2CCN(CC(=O)Nc3ccc(OC)c(OC)c3)CC2)cc1 | -66.1%
O=c1cc(CN2CCN(C/C=C/c3ccccc3)CC2)c2cc(O)ccc2o1 | -86%
CCC(=O)c1ccc(OCC(O)Cn2nc(C)c(C(C)=O)c2C)cc1 (centres unmarked) | 4.75%
O=C(NCc1ccc(Cl)cc1Cl)C(=O)N1CCCCC1 | 7%
COc1cn(-c2ccccc2)nc1C(=O)OCC(=O)Nc1ccc(C)c(C)c1 | 12.1%
CC1(C)CC(=O)C(C(c2cccnc2)C2C(=O)CC(C)(C)CC2=O)C(=O)C1 | 2.02%
COc1ccc(-c2cc(C)no2)cc1S(=O)(=O)N(C)c1ccc(C)cc1 | 4.37%
CC(C)c1ccc(O)c(CN2CCN(c3ccccc3)CC2)c1 | 10.3%
O=C(C1CCCN1S(=O)(=O)c1cccc2nsnc12)N1CCN(c2ccc(F)cc2)CC1 (centres unmarked) | -54.1%
COCCN(C(=O)CSc1nnc(-c2ccco2)n1C)c1c(N)n(CC(C)C)c(=O)[nH]c1=O | 8.54%
OCC1(CCOc2ccccc2)CCN(Cc2cc(Cl)ccc2O)CC1 | -0.875%
CCC1=Nc2cc(C(=O)NCCCN3CCOCC3)ccc2Sc2ccc(Br)cc21 | 15.9%
Cc1cccn2c(=O)c3cc(C(=O)NC4CCCC4)c(=N)n(CCCN4CCOCC4)c3nc12 | -77.5%
O=c1c2ccccc2nnn1CSc1nnc2ccccn12 | 6.78%
